Bioassay records: PubChem BioAssay, The Scripps Research Institute Molecular Screening Center
Only some compounds are listed: those with a hit (about 2.3% of all), similar ones and a draw of the others.
M1 ag parental = nonselective activator or artifact in parental CHO-K1 cells. 360,000 compounds, 0.48% hits. activation, % at 3 µM. Fluo-8 calcium fluorescence; scaled to maximal ATP response, vehicle zero; in the data active = activation above about 15%;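 note: untransfected CHO-K1 host cells lacking M1 receptor as counterscreen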
M1 PAM = positive allosteric modulators of human M1 muscarinic receptor. P11229. CHO-K1 hM1, Fluo-8 calcium fluorescence, ACh EC20; 0% = ACh EC20, 100% = maximal ACh. activation, % at 3 µM. 360,000 compounds, 0.088% hits; in the data active = activation above about 19%, passing the limit was not always enough
Target sequence (P11229 whole entry, looked up): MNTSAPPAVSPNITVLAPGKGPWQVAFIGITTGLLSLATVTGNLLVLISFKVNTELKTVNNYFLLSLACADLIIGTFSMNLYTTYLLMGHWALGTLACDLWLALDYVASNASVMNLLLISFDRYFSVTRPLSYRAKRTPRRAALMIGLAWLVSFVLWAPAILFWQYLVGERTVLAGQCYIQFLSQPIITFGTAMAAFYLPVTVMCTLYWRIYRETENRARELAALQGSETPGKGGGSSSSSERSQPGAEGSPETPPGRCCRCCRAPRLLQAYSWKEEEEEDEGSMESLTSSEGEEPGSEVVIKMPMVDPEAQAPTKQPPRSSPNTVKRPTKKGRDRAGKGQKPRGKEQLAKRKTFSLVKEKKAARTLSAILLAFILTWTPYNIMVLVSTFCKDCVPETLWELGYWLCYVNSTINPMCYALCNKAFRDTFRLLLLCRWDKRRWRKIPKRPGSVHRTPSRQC
M1 antag = human CHRM1 antagonism. P11229. CHO-K1 hM1, Fluo-8 calcium fluorescence, ACh EC80 antagonist. inhibition, % at 3 µM. 360,000 compounds, 1.3% hits;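 active = percent inhibition above its own plate's cutoff, namely the mean of that plate's compound wells plus 3 SD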;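 note: peak over basal fluorescence ratio during 140 s after agonist addition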
CHRM1 agonist = human M1 muscarinic receptor agonism | CHO-K1 hM1, Fluo-8 calcium fluorescence, agonist mode; 0% DMSO, 100% acetylcholine EC100 | activation, % at 3 µM | 360,000 compounds, 0.33% hits | P11229;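 active = activation above the run's mean compound activation plus 3 SD, cut at about 16% in these data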;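 note: peak over basal fluorescence ratio within a 140 s kinetic read after compound addition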
M1 PAM parental = M1 PAM counterscreen hit in parental CHO-K1 cells; 360,000 compounds, 0.02% hits; activation, % at 3 µM; ATP EC20, Fluo-8 calcium fluorescence; 0% at ATP EC20, 100% at ATP max;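 active = activation above the run cutoff, the mean activation of all test compounds plus 3 SD, cut at about 40% in these data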;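 note: peak over basal fluorescence ratio in a 140 s read after ATP addition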
CHO-K1 Ca antag = nonselective inhibitor or artifact in parental CHO-K1 cells; ATP-induced calcium, Fluo-8 fluorescence; inhibition, % at 3 µM; 360,000 compounds, 0.6% hits;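 active = inhibition above a per-plate cutoff, the plate's mean sample inhibition plus 3 SD, cut at about 24% in these data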
Hits are given with their value; 0 = inactive; - = no result shown.

SMILES	M1 ag parental	M1 PAM	M1 antag	CHRM1 agonist	M1 PAM parental	CHO-K1 Ca antag
O=C(NCC1CCN(Cc2ccccc2F)CC1)C1CCCN(c2ncnc3c2nc2n3CCCCC2)C1 (stereo not drawn)	0	0	91	0	0	0
O=C(NCc1cccc(Cl)c1)c1cc(=O)[nH]c2ccccc12	0	0	0	0	0	0
COc1ccc(C(=O)Nc2nc(CC(=O)NCc3ccc(F)cc3)cs2)cc1	20	0	0	0	0	0
CC(C)(C)c1cc(NC(=O)Nc2ccc(Br)cc2Cl)no1	0	0	28	0	0	0
CCc1ccc(NC(=O)C(C)OC(=O)/C=C/c2ccc(O)c(OC)c2)cc1 (stereo not drawn)	25.2	0	0	34.2	0	0
CN(C)CCC1c2ccc(Cl)cc2CCc2cccnc21 (stereo not drawn) (tested in a mixture with another compound)	0	0	49	0	0	0
CN(C)S(=O)(=O)c1cccc(NC(=O)c2cccc(S(=O)(=O)N3CCc4ccccc43)c2)c1	0	0	34	0	0	0
COc1ccc2c(c1)-c1c(sn(-c3ccc(OC)c(OC)c3)c1=S)C(C)(C)N2	0	0	27	0	0	0
Cc1ccc(C(=O)OCC(=O)NCCc2ccc(F)cc2)cc1S(=O)(=O)N1CCOCC1	0	0	0	0	0	0
CC(C)(C)c1ccc(C(=O)N2CCC2(C)C(=O)NCCC#N)cc1 (stereo not drawn)	0	0	0	0	0	0
CON(C)C(=O)CC1(CN(Cc2ccccc2)C(=O)OC(C)(C)C)CCCCC1	0	0	0	0	0	0
Cc1ccc(OCCn2c(=O)sc3ccccc32)cc1	0	0	0	0	0	0
COc1ccc(C(=O)Nc2cccc(S(=O)(=O)N3CCCC3)c2)cc1S(=O)(=O)N1CCOCC1	0	0	43	0	0	0
COC(=O)C1=NN(C(=O)c2cccc(Br)c2)C(O)(c2ccc(Cl)cc2)C1 (stereo not drawn)	0	0	0	42	0	0
Cn1c(N)c(C(=O)COC(=O)COc2ccccc2Cl)c(=O)n(C)c1=O	0	0	0	0	0	0
Cc1ccc(OC(C)C(=O)Nc2ccc(S(=O)(=O)Nc3nccs3)cc2)cc1 (stereo not drawn)	0	0	0	0	0	0
Cc1cccc(/C=N/NC(=O)c2cc(C)nc3ccccc23)n1	0	0	0	0	0	0
COc1ccc(C(c2c(C)[nH]n(-c3ccccc3)c2=O)c2c(C)[nH]n(-c3ccccc3)c2=O)cc1OC	15	0	0	0	0	0
O=C(Cn1cnc2ccccc21)N1CCc2ccccc21	0	0	0	0	0	28.1
CC(=O)c1cccc(OCc2cc(C(=O)N3CCC(N4CCCCC4)CC3)no2)c1	0	0	48.2	0	0	0
CC(C)[C@H](NC(=O)c1ccc(Cl)cc1Cl)C(=O)OCc1nc2ccsc2c(=O)[nH]1	0	0	0	0	0	0
CC(C)(C)c1ccc(C(=O)NCCC(=O)NCc2cccs2)cc1	0	0	0	0	0	0
CC1C(=O)N(Cc2cn(CCC3OCCCO3)nn2)CCS(=O)(=O)N1Cc1ccc(-c2ccc(Cl)c(Cl)c2)cc1 (stereo not drawn)	0	0	31	0	0	0
Cn1cc(CN2C[C@]3(C)C[C@H]2CC(C)(C)C3)c(-c2ccc3c(c2)OCCO3)n1	0	0	0	0	0	0
COc1cc(S(=O)(=O)N2CCN(Cc3ccccc3)CC2)ccc1Br	0	0	0	0	0	48
SMILES	M1 ag parental	M1 PAM	M1 antag	CHRM1 agonist	M1 PAM parental	CHO-K1 Ca antag
Cc1ccccc1/C=C/C(=O)NCC(=O)N1CCC(N(C)C2CCCCC2C)CC1 (stereo not drawn)	0	0	26.5	0	0	0
Cc1cccc(C(=O)NC(C)C(c2cccs2)N2CCOCC2)c1 (stereo not drawn)	15.3	0	0	0	0	0
O=C(NCCSCc1ccccc1)c1ccc(C2SCC(=O)N2Cc2ccccc2)cc1 (stereo not drawn)	0	0	59.7	0	0	0
COc1ccc(/C=N/NC(=O)c2ccc(CN3c4cccc5cccc(c45)S3(=O)=O)cc2)cc1	0	0	0	16.2	0	0
COc1ccc(CN(Cc2cccnc2)C(=S)NCCc2ccccc2)cc1OC	0	0	0	0	0	0
O=C(CNCc1ccc(F)cc1)Nc1cc(S(=O)(=O)N2CCOCC2)ccc1Cl	0	0	0	0	0	0
O=C(COC(=O)C1=COCCO1)NC1CCCCC1	0	0	0	0	0	0
COc1cc(C=NNc2nc3c([nH]2)c(=O)n(C)c(=O)n3C)ccc1O	0	0	0	0	0	0
COc1ccc(C(=O)NC(=S)Nc2ccc(CN3CCOCC3)cc2)cc1Cl	0	0	0	0	0	0
CCOC(=O)N1CCC(N(CCN(C)C)C(=S)Nc2ccc(F)c(Cl)c2)CC1	0	0	0	0	0	27
COc1ccc(CCC(=O)OCC(=O)c2ccc(C)cc2)cc1	0	0	0	0	0	0
CCN=C1SC(C(=O)Nc2ccc(OCC)cc2)CC(=O)N1CC (stereo not drawn)	0	0	0	0	0	0
CCOC(=O)C1CCCN(C(=S)Nc2ccc(F)cc2)C1 (stereo not drawn)	0	0	69	79	0	0
Cc1cc(C)c(C#N)c(SCc2ccccc2[N+](=O)[O-])n1	0	0	0	0	0	0
O=[N+]([O-])c1ccc2oc(C(O)c3cccc(Cl)c3)cc2c1 (stereo not drawn)	0	0	0	0	0	0
Nc1c(C(=O)NCc2ccccc2)nnn1Cc1ccc(F)cc1	0	0	0	20	0	0
N#CC(C#N)=C1C=C2C=C(N3CCOCC3)CCC2CC1 (stereo not drawn)	65	0	58	124	0	0
CC1CCN(CCNC(=O)C2CCCN(S(=O)(=O)c3cccc4nsnc34)C2)CC1 (stereo not drawn)	0	0	0	0	0	34
O=C(CSc1nc2ccccc2s1)N1c2ccccc2Sc2ccc(C(F)(F)F)cc21	0	0	0	0	0	0
O=C(Nc1ccc(O)cc1)/C(=C\C=C\c1ccccc1)NC(=O)c1ccccc1	0	0	0	0	0	0
Cc1cc(C)c(OCC(=O)NCCCn2nc(C)cc2C)c(C)c1	0	0	0	0	0	0
CC1CCCC(C)N1C(=O)c1cc(F)c(F)cc1Cl (stereo not drawn)	0	0	0	0	0	0
O=C(c1ccc(NC(=O)C(c2ccccc2)c2ccccc2)cc1)c1ccc(C(=O)O)c(C(=O)O)c1	0	0	0	0	0	0
CCOc1ccc(-c2c(C(=O)N/N=C/c3c[nH]c4ccccc34)nnn2-c2nonc2N)cc1	0	0	0	0	0	24.8
COc1cc(CN2C(=O)C(Cc3ccccc3)ON=C2c2ncccc2C)cc(OC)c1 (stereo not drawn)	0	0	0	0	0	0
CC(C)CC(NC(=O)C1CCC(=O)N1C(=O)OCc1ccccc1)C(=O)NC(Cc1ccccc1)C(N)=O (stereo not drawn)	0	0	0	0	0	0
